Shown are actives, neighbours in structure and some others; about 19% of the full set was active somewhere.
TDP1 cell noCPT = qHTS for Inhibitors of human tyrosyl-DNA phosphodiesterase 1 (TDP1): qHTS in cells in absence of CPT. hit rate 15% among 420,000. DT40 Tdp1-/- hTDP1 cells, no CPT, ATP luminescence, 48 h. Potency, µM (series often up to 46.2 µM), for the others: top-dose activity change, negative = growth inhibition, actives largely listed as inhibitors; also: potency is read from the fitted curve at half-maximal effect; nearly all actives have a fitted effect of over 55% in size
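Cells were dispensed at 400 per well, compounds added by pin tool, plates incubated ≥48 hr at 37 °C, then CellTiter-Glo added for 30 min at room temperature before luminescence reading. Line: DT40 Tdp1-/- complemented with hTDP1; camptothecin omitted.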
IL1B secr inh = qHTS for Inhibitors of Inflammasome Signaling: IL-1-beta AlphaLISA Primary Screen; activity change, % at 57.5 µM; hit rate 4.7% among 360,000; AID 743279, 2014; THP-1 LPS/ATP IL-1B secretion, AlphaLISA, 16 h; hits give low values; in the data active = activity change below about -50%; inconclusive = mostly about -30% to -49%
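THP-1 cells pretreated 1 hr with compounds (up to 57.5 uM final), then stimulated with LPS (250 ng/mL final) plus ATP (1.25 mM final); secreted IL-1B measured by AlphaLISA after 16 hr, decreased signal indicating inhibition.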
HT1080 IDH1KD tx = qHTS for induction of synthetic lethality in tumor cells producing 2HG: qHTS for the HT-1080-IDH1KD cell line; HT-1080 IDH1 knockdown viability, ATP luminescence, 48 h; Potency, µM (titrated, usually from 46.1 µM), for the others: top-dose activity, negative = toxicity, most hits filed as cytotoxic; hit rate 2% among 360,000;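 also: potency is read from the fitted curve at half-maximal effect; 0% = DMSO wells and -100% = cell-free medium wells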
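CellTiter-Glo luminescence after 48 h compound exposure at 37 degrees C of IDH1-knockdown HT-1080 cells in 5% FBS RPMI. %Activity scaled between DMSO wells and cell-free media wells, with curves fitted and assigned curve classes.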
HT1080-NT tox = qHTS for induction of synthetic lethality in tumor cells producing 2HG: qHTS for the HT-1080-NT fibrosarcoma cell line; hit rate 1.6% among 360,000; Potency, µM (series often up to 46.1 µM), for inactives: top-dose activity, negative = less viability, most hits filed as cytotoxic; HT-1080-NT fibrosarcoma viability, CellTiter-Glo ATP luminescence, 48 h;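 also: NT is the 2HG producing partner of a matched IDH1 knockdown line; potency is read from the fitted curve at half-maximal effect; 0% = DMSO-treated cells and -100% = media-only wells without cells; nearly all actives have a fitted effect of over 55% in size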
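Compounds were tested in concentration-response format on HT-1080-NT cells for 48 hours at 37 degrees C. Cell viability came from CellTiter-Glo luminescence; curves were classified by r2, response magnitude and activity.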
TDP1 cell CPT = qHTS for Inhibitors of human tyrosyl-DNA phosphodiesterase 1 (TDP1): qHTS in cells in presence of CPT. chicken DT40 Tdp1-/-;hTDP1 cells + 20 nM CPT, ATP luminescence, 48 h. Potency, µM (top dose mostly 46.2 µM), inactives show top-dose activity change, negative = growth inhibition, usual class: inhibitors. hit rate 12% among 420,000. AID 686979, 2013; also: potency is read from the fitted curve at half-maximal effect; nearly all actives have a fitted effect of over 55% in size
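Cell growth measured by CellTiter-Glo luminescence after a minimum 48 h, 37 C compound exposure with 20 nM CPT in Tdp1-knockout DT40 cells stably expressing hTDP1, seeded 400/well; qHTS titration format.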
ELG1 repair inh = qHTS screen for small molecules that inhibit ELG1-dependent DNA repair in human embryonic kidney (HEK293T) cells expressing luciferase-tagged ELG1 | HEK293T ELG1-luciferase reporter, luminescence, 16 h; DNA damage induced by 5-fluorouridine | Potency, µM (top dose mostly 46.1 µM), inactives show at the highest dose activity change, negative = inhibition, actives largely listed as inhibitors | hit rate 2.3% among 330,000 | AID 504467, 2011; also: potency is read from the fitted curve at half-maximal effect; nearly all actives have a fitted effect of over 55% in size
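Cells (2,000 per well) received 5-fluorouridine plus test compound or DMSO and were incubated 16 hr at 37 °C, 5% CO2. Luciferase activity was read by luminescence 30 min after ONE-Glo addition; signal suppression marked inhibition of damage-induced ELG1 function.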
* marks the source's active call; other numbers are inactive results; [ ] = remark or other dose. Unless noted, calls follow the shape of the dose curve; as a rule, active = well fitted curve in the direction sought with a large enough effect; inconclusive = small, poorly fitted or top-dose-only effect, or another doubt; inactive = no such curve, though single readings can be large; an effect the other way counts as inactive or inconclusive. Unless noted, % is scaled to controls: 0 for no effect and ±100 for the full control effect.

How did O=C(Cn1cc(C(=O)c2ccco2)c2ccccc21)Nc1ccccc1Cl do in these assays?
TDP1 cell noCPT: -21%; TDP1 cell CPT: -8%

How did COc1ccccc1-c1ccc2ncnc(NCc3cccnc3)c2c1 do in these assays?
TDP1 cell noCPT: 6.5µM*; TDP1 cell CPT: 8.2µM*

How did C=CCN1CCN(C(CC(C)C)c2nnnn2CCOC)CC1 (stereo not drawn) do in these assays?
TDP1 cell noCPT: 16%; IL1B secr inh: -13; HT1080 IDH1KD tx: -4%[9.24 µM]; HT1080-NT tox: 11%; TDP1 cell CPT: 4%; ELG1 repair inh: 10%

Results for CCn1c(=O)cc(OCC(=O)Nc2ccc(C)cn2)c2ccccc21 ?
TDP1 cell noCPT: inconclusive; IL1B secr inh: 27; HT1080 IDH1KD tx: 7%; HT1080-NT tox: 0%; TDP1 cell CPT: inconclusive; ELG1 repair inh: inconclusive

How did COc1cc(-c2noc(C)c2-c2ccc(N(C)C)nc2)cc(OC)c1OC do in these assays?
TDP1 cell noCPT: 0.037µM*; IL1B secr inh: 81; HT1080 IDH1KD tx: 0.18µM*; HT1080-NT tox: 0.0058µM*; TDP1 cell CPT: 0.13µM*; ELG1 repair inh: 9%

How did COC(=O)C1=C(C)C(c2ccc(OC)cc2)NC(=S)N1 (stereo not drawn) do in these assays?
TDP1 cell noCPT: -1%; IL1B secr inh: 6; HT1080 IDH1KD tx: 4%; HT1080-NT tox: 8%; TDP1 cell CPT: -2%; ELG1 repair inh: inconclusive

Results for CCCCn1nnnc1C(c1ccc(OC)cc1)N1CCN(C/C=C/c2ccccc2)CC1 (stereo not drawn) ?
TDP1 cell noCPT: 18µM*; IL1B secr inh: inconclusive; HT1080 IDH1KD tx: inconclusive; HT1080-NT tox: inconclusive; TDP1 cell CPT: inconclusive

How did CCC(=O)N1c2ccc(S(=O)(=O)CCC(=O)Nc3ccc(Br)c(C)c3)cc2CC1C (stereo not drawn) do in these assays?
TDP1 cell noCPT: 21µM*; TDP1 cell CPT: 18µM*

How did Cc1ccc(SCCN2CCC(NC(=O)OCc3ccccc3)CCC2=O)cc1 (stereo not drawn) do in these assays?
TDP1 cell noCPT: 18µM*; IL1B secr inh: 3; HT1080 IDH1KD tx: -2%; HT1080-NT tox: 1%; TDP1 cell CPT: inconclusive; ELG1 repair inh: inconclusive

What do the screens show for `Cc1ccc2nc(-c3ccccn3)oc2c1`?
TDP1 cell noCPT: inconclusive; IL1B secr inh: 40; HT1080 IDH1KD tx: inconclusive; HT1080-NT tox: inconclusive; TDP1 cell CPT: inconclusive; ELG1 repair inh: inconclusive

Results for O=C1NC(=S)SC1=Cc1ccc(F)cc1 ?
TDP1 cell noCPT: inconclusive; IL1B secr inh: 2; HT1080 IDH1KD tx: -13%; HT1080-NT tox: -17%; TDP1 cell CPT: inconclusive

How did CCCCC(=O)N(Cc1nc2sc(C)c(C)c2c(=O)[nH]1)C1CCCC1 do in these assays?
TDP1 cell noCPT: inconclusive; IL1B secr inh: -1; HT1080 IDH1KD tx: -26%; HT1080-NT tox: inconclusive; TDP1 cell CPT: -28%; ELG1 repair inh: 21µM*

Results for O=C(NCCN1CCOCC1)c1cc(Sc2ccccc2Cl)nc2ccccc12 ?
ELG1 repair inh: 2%

How did Cc1nn(Cc2ccc(Cl)cc2Cl)c(C)c1NC(=O)CCl do in these assays?
TDP1 cell noCPT: 13µM*; IL1B secr inh: -101*; HT1080 IDH1KD tx: inconclusive; HT1080-NT tox: inconclusive; TDP1 cell CPT: 15µM*; ELG1 repair inh: 15µM*

What do the screens show for `O=C(O)c1ccc(OCCCCCCOC2CCCCO2)cc1` (stereo not drawn)?
TDP1 cell noCPT: 18µM*; IL1B secr inh: 27; HT1080 IDH1KD tx: 13%; HT1080-NT tox: 16%; TDP1 cell CPT: inconclusive; ELG1 repair inh: -1%

Results for COc1ccc(-n2nc(C(=O)NCC(=O)N3CCN(c4ccccc4F)CC3)c3ccccc3c2=O)cc1 ?
TDP1 cell noCPT: 23µM*; IL1B secr inh: -8; HT1080 IDH1KD tx: 12%; HT1080-NT tox: 0%; TDP1 cell CPT: 18µM*; ELG1 repair inh: inconclusive

Results for CCOc1ccc(S(=O)(=O)N(C(C)=O)c2ccc3oc(C)c(C(=O)OC)c3c2)cc1 ?
TDP1 cell noCPT: 0.58µM*; TDP1 cell CPT: 1.3µM*

How did Cc1ccc(S(=O)(=O)N2[C@H](CC(=O)OCc3ccccc3)OC[C@@H]2C)cc1 do in these assays?
TDP1 cell noCPT: inconclusive; IL1B secr inh: 22; HT1080 IDH1KD tx: -3%; HT1080-NT tox: 3%; TDP1 cell CPT: -30%

Results for O=C(COC(=O)C1CCN(c2ccc(C(F)(F)F)cn2)CC1)Nc1cccc(F)c1 ?
TDP1 cell noCPT: -17%; IL1B secr inh: -2; HT1080 IDH1KD tx: 0%; HT1080-NT tox: 8%; TDP1 cell CPT: inconclusive; ELG1 repair inh: 5%

How did Cc1cccc(C)c1-n1nnnc1C(c1ccccc1)N1CCN(C/C=C/c2ccccc2)CC1 (stereo not drawn) do in these assays?
TDP1 cell noCPT: 16µM*; IL1B secr inh: 22; HT1080 IDH1KD tx: inconclusive; HT1080-NT tox: inconclusive; TDP1 cell CPT: 21µM*

Results for COc1ccc(S(=O)(=O)N2CCC(Oc3ccc(-n4cnnn4)cc3)CC2)cc1 ?
TDP1 cell noCPT: -25%; TDP1 cell CPT: 10µM*

Results for CCOC(=O)CCCCCC(=O)Nc1ccc2c(c1)C(=O)N([C@@H](C)CO)C[C@@H](C)[C@H](CN(C)C(=O)Nc1ccccc1)OCCCC[C@H](C)O2 ?
TDP1 cell noCPT: 6%; IL1B secr inh: 17; HT1080 IDH1KD tx: 4%; HT1080-NT tox: 4%; TDP1 cell CPT: -8%

How did COc1cccc(NS(=O)(=O)c2cc3c(cc2C)N(C)CCO3)c1 do in these assays?
TDP1 cell noCPT: inconclusive; IL1B secr inh: 22; HT1080 IDH1KD tx: -19%; HT1080-NT tox: -4%; TDP1 cell CPT: inconclusive; ELG1 repair inh: -10%

How did Cc1cccc(Cn2cc(C(=O)Nc3ccc(F)c(C(F)(F)F)c3)ccc2=O)c1 do in these assays?
TDP1 cell noCPT: 15µM*; TDP1 cell CPT: 23µM*

What do the screens show for `Cc1cn([C@H]2C[C@H](O)[C@@H](CNC(=O)[C@H](N)C3CC3)O2)c(=O)[nH]c1=O`?
TDP1 cell noCPT: 11%; IL1B secr inh: -5; HT1080 IDH1KD tx: 4%; HT1080-NT tox: -1%; TDP1 cell CPT: -12%

High-throughput results from PubChem BioAssay.
